Measurements published in the supplement of paper PMC6555819.

test system: RXRa homodimer (NR concentration 180 nM); test: PBM binding z-score (relative to random genomic background probes); higher = stronger binding; sequences stand for … in GC…GCGATTGACAGCGTAGAATGAAGG
Method in brief: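 For binding z-scores, the reference was random background probes on custom Agilent 4×180K protein-binding microarrays. These arrays were incubated 1 h with ligand-free nuclear receptor dimers in PBS pH 7.4, 2% milk, 0.02% Triton X-100, 1 mM DTT, 0.2 mg/mL BSA and 0.4 mg/ml salmon testes DNA. Fluorescence was scanned after antibody detection of each partner (one per run) and regression-normalized.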

Question: For AGAATTAGGTTATTAAGATCAGGGAATTGCGGTC, which PBM binding z-score is on record?
Answer: 0.275

Question: AGAACGAGGGCAAAGAGTTGATAGCACGGGTGGC was tested. Which PBM binding z-score did it give?
Answer: 1.14

Question: TTACGAAGGTGAAGGTCGTTGATCCCTCTGTAGA was tested. Which PBM binding z-score did it give?
Answer: 1.93

Question: With CAGCCTAGGTCACGGCCAGTATAGGAGGAACGTT as the sequence, how does the PBM binding z-score read?
Answer: 4.43

Question: For AGTCTAAGTTCATCTAGGTAACGTAAGATATGCT, which PBM binding z-score is on record?
Answer: 2.6

Question: For GCTGCTAGGTCAAATGATGGTCAGCTAAAGCTCG, which PBM binding z-score is on record?
Answer: 3.09

Question: Which PBM binding z-score does the source give for CAAACTAGGTCTAGAGGTCAAAGTCCGCTTCCCG here?
Answer: 5.98

Question: How did the PBM binding z-score turn out when CCGACTGGGGCATAAGGTTAACATAAGCCAGCCC was run?
Answer: 1.45

Question: For AGAACGTGGGCACGCTGAGTTGATAGCAGAGTAG, which PBM binding z-score is on record?
Answer: -0.0635

Question: For CAAACTAGGTCACGAAAGGTCAAACTCGAATGAC, which PBM binding z-score is on record?
Answer: 8.85

Question: Which PBM binding z-score does the source give for GCGACTGGGGCATCCGCAGGTTACCATAACTTAA here?
Answer: 0.41

Question: For ATCTCTATGTAAAGTTCAGTGAAAGATCGATAGA, which PBM binding z-score is on record?
Answer: 1.08

Question: With TGAATGAGGTTATAAGATTAGGGAACGTTGCAAA as the sequence, how does the PBM binding z-score read?
Answer: 1.87

Question: GCGACTGGGGCATCAGCAGGTTACCACAACTTAA was tested. Which PBM binding z-score did it give?
Answer: 0.38

Question: With GCTATTAGTTGAAAGGGCAACTGAATGATTCTCG as the sequence, how does the PBM binding z-score read?
Answer: 1.25

Question: ATCTCTAGGTAAAGATAGTTCAGTGATTGCAAAT was tested. Which PBM binding z-score did it give?
Answer: 0.395

Question: For GGAAGGAGGGCATTCGAGTTGATAGCATGGCGAT, which PBM binding z-score is on record?
Answer: 0.679

Question: Which PBM binding z-score does the source give for CCTATCAGGCCAATCTGGGTCACTCAAGGCTTGA here?
Answer: 1.14

Question: Which PBM binding z-score does the source give for ACTAGCAGGCCAAGGGTCATTCAAGATTAGTCCG here?
Answer: 4.5

Question: With CCGAGTAGGTTATGGGGCATTCAAGCAACGGTGA as the sequence, how does the PBM binding z-score read?
Answer: 0.617

Question: With TTTCAAAGTTCAAAGGTAACGTAAGTATCCACAC as the sequence, how does the PBM binding z-score read?
Answer: 7.2

Question: Which PBM binding z-score does the source give for TCTAGCAGGCCAGAGGGTCGCTCAAGAGGTACGG here?
Answer: 0.375

Question: Which PBM binding z-score does the source give for TATACAGGGTCAAAAGCCAGAGTACGAATGTCGA here?
Answer: 5.88

Question: CCTCGGAGGACAACAGGAGGTCAGAGCCGCCAGA was tested. Which PBM binding z-score did it give?
Answer: 1.71

Question: How did the PBM binding z-score turn out when CCGACTGGGGCAAAGGTTACCTTACTCAGTACGA was run?
Answer: 3.54

Question: CGAACGAGAGCATGAGTTGATAGCAAATGCCGAT was tested. Which PBM binding z-score did it give?
Answer: -0.065

Question: Which PBM binding z-score does the source give for CCAGACAGGTGAAAGATAACTCAGTCTGGTACGC here?
Answer: 0.775

Question: How did the PBM binding z-score turn out when CCTATTAGTTGACCATAAGGGCAATCGAAGCTCG was run?
Answer: 0.516

Question: With CCTTACGGATCAAGGTTATAGCACGGGTGGTACG as the sequence, how does the PBM binding z-score read?
Answer: 0.793

Question: With TAGCCTAGGTCATCGGCCAGTATACCACGCGAAC as the sequence, how does the PBM binding z-score read?
Answer: 3.08

Question: Which PBM binding z-score does the source give for CAAACTTGGTCAAGAGGTCAAAGTCCGCTTCCCG here?
Answer: 6.1

Question: How did the PBM binding z-score turn out when CGTCAATGTTCAAGGTAACGTAACAGAAAGCAGC was run?
Answer: 0.198

Question: GCTAGCAGGCCATTTGGGTCAATCAATGACGGGC was tested. Which PBM binding z-score did it give?
Answer: 0.805

Question: CAAACTAGGTCAAGAGGTCATAGTCCGCTTCCCG was tested. Which PBM binding z-score did it give?
Answer: 7.48

Question: How did the PBM binding z-score turn out when GGAACGAGGGCAAGGTGATAGCAGAGTTTGATGG was run?
Answer: 0.928

Question: CCTCGGAGTACAACAGGAGGTCAGAGCTGCCAGA was tested. Which PBM binding z-score did it give?
Answer: 1.86

Question: TAGCCTAGGTCATGCGGGCCAGTAGAGTGTCGGC was tested. Which PBM binding z-score did it give?
Answer: 3.5

Question: Which PBM binding z-score does the source give for TCATATAGGTAAATGCTAGATGAAAGTCCGATCT here?
Answer: 0.617

Question: For TCTTGTAGATCAATAGAGGTTAAGAACGTGCGCT, which PBM binding z-score is on record?
Answer: 1.54

Question: TAGCCTAGGTCATGGGCCAGTCTACCACGCGAAC was tested. Which PBM binding z-score did it give?
Answer: 3.69
